Test results from PubChem BioAssay AID1159580 (chemical genetic matrix, 2015).
Values joined by “and” are separate entries in the source; they are usually repeats but may differ in a detail not shown here. Equal entries are not always repeated. Among all 5,500 compounds or so, about 2,000 (36%) were called active. Roughly 18% stayed inconclusive and do not appear here. Rule as the data show it: active = normalized growth mostly below about 0.91 (no sharp cut-off); inconclusive = no clear call, values can overlap the other calls; inactive = mostly above about 0.92. The list shows a part of the results.

Test: chemical genetic growth profiling, strain panel (AID 1159580);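 also: tested at 20 µM; growth read once vehicle control cultures reached saturation at 30 °C; 1 = growth at the plate median or of vehicle wells; lower values mean less growth of the strain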
Details: growth OD

Measured: normalized growth

Cc1ccccc1C(OCCN(C)C)c1ccccc1 (stereo not given)
inactive: S. cerevisiae deletion strains, locus YJR075W, strain HOC1, stronger effect = lower value 0.986 and 0.988 | S. cerevisiae deletion strains, locus YKL009W, strain mrt4, stronger effect = lower value 0.999 | S. cerevisiae deletion strains, locus YKL068W, stronger effect = lower value 0.996 | S. cerevisiae deletion strains, locus YKL085W, strain MDH1 (second series), stronger effect = lower value 1 | S. cerevisiae deletion strains, locus YKL085W, strain MDH1, stronger effect = lower value 1 | S. cerevisiae deletion strains, locus YKL160W, strain elf1, stronger effect = lower value 1.01 | S. cerevisiae deletion strains, locus YKL190W, strain CNB1, stronger effect = lower value 0.996 | S. cerevisiae deletion strains, locus YKR001C, strain vps1, stronger effect = lower value 1.03 | S. cerevisiae deletion strains, locus YKR026C, strain gcn3, stronger effect = lower value 1.01 | S. cerevisiae deletion strains, locus YKR091W, strain srl3, stronger effect = lower value 1.01 | S. cerevisiae deletion strains, locus YLL001W, strain dnm1, stronger effect = lower value 1 | S. cerevisiae deletion strains, locus YLL026W, stronger effect = lower value 1.01 | S. cerevisiae deletion strains, locus YLL041C, strain sdh2, stronger effect = lower value 0.998 | S. cerevisiae deletion strains, locus YLR027C, strain aat2, stronger effect = lower value 0.994 | S. cerevisiae deletion strains, locus YLR039C, strain RIC1, stronger effect = lower value 1.14 | S. cerevisiae deletion strains, locus YLR058C, strain SHM2, stronger effect = lower value 0.996 | S. cerevisiae deletion strains, locus YLR102C, strain apc9, stronger effect = lower value 1 | S. cerevisiae deletion strains, locus YLR113W, strain HOG1, stronger effect = lower value 0.956 | S. cerevisiae deletion strains, locus YLR221C, strain rsa3, stronger effect = lower value 1.01 | S. cerevisiae deletion strains, locus YLR258W, strain gsy2, stronger effect = lower value 1 | S. cerevisiae deletion strains, locus YLR262C, strain YPT6 (second series), stronger effect = lower value 1.05 | S. cerevisiae deletion strains, locus YLR262C, strain YPT6, stronger effect = lower value 1.13 | S. cerevisiae deletion strains, locus YLR268W, strain sec22, stronger effect = lower value 1.05 | S. cerevisiae deletion strains, locus YLR320W, strain mms22, stronger effect = lower value 1.02 | S. cerevisiae deletion strains, locus YLR330W, strain CHS5, stronger effect = lower value 1.01 | S. cerevisiae deletion strains, locus YLR342W, strain FKS1 (second series), stronger effect = lower value 1 | S. cerevisiae deletion strains, locus YLR342W, strain FKS1, stronger effect = lower value 1.03 | S. cerevisiae deletion strains, locus YLR357W, strain rsc2, stronger effect = lower value 1.01 | S. cerevisiae deletion strains, locus YLR370C, strain arc18, stronger effect = lower value 1 | S. cerevisiae deletion strains, locus YLR371W, strain rom2, stronger effect = lower value 1.01 | S. cerevisiae deletion strains, locus YLR384C, strain iki3, stronger effect = lower value 1.01 | S. cerevisiae deletion strains, locus YLR418C, strain cdc73, stronger effect = lower value 0.94 | S. cerevisiae deletion strains, locus YML016C, strain PPZ1, stronger effect = lower value 1 | S. cerevisiae deletion strains, locus YML032C, strain rad52, stronger effect = lower value 1.01 | S. cerevisiae deletion strains, locus YML120C, strain ndi1, stronger effect = lower value 1.01 | S. cerevisiae deletion strains, locus YML124C, strain tub3, stronger effect = lower value 1 | S. cerevisiae deletion strains, locus YMR058W, strain fet3, stronger effect = lower value 0.977 | S. cerevisiae deletion strains, locus YMR078C, strain ctf18, stronger effect = lower value 1.01 | S. cerevisiae deletion strains, locus YMR125W, strain sto1, stronger effect = lower value 1.01 | S. cerevisiae deletion strains, locus YMR129W, stronger effect = lower value 1.01 | S. cerevisiae deletion strains, locus YMR205C, strain PFK2, stronger effect = lower value 1.02 | S. cerevisiae deletion strains, locus YMR223W, strain ubp8, stronger effect = lower value 0.997 | S. cerevisiae deletion strains, locus YMR231W, strain pep5, stronger effect = lower value 0.998 | S. cerevisiae deletion strains, locus YMR263W, strain SAP30, stronger effect = lower value 0.985 | S. cerevisiae deletion strains, locus YMR307W, strain GAS1, stronger effect = lower value 1.01 | S. cerevisiae deletion strains, locus YNL067W, strain RPL9B, stronger effect = lower value 0.994 | S. cerevisiae deletion strains, locus YNL071W, strain lat1, stronger effect = lower value 1 | S. cerevisiae deletion strains, locus YNL128W, strain TEP1, stronger effect = lower value 1 | S. cerevisiae deletion strains, locus YNL153C, strain GIM3, stronger effect = lower value 1.01 | S. cerevisiae deletion strains, locus YNL175C, strain NOP13, stronger effect = lower value 1 | S. cerevisiae deletion strains, locus YNL183C, strain NPR1, stronger effect = lower value 0.945 | S. cerevisiae deletion strains, locus YNL197C, strain WHI3, stronger effect = lower value 1 | S. cerevisiae deletion strains, locus YNL209W, strain ssb2, stronger effect = lower value 1 | S. cerevisiae deletion strains, locus YNL224C, strain SQS1, stronger effect = lower value 0.994 | S. cerevisiae deletion strains, locus YNL233W, strain BNI4, stronger effect = lower value 1.01 | S. cerevisiae deletion strains, locus YNL248C, strain rpa49, stronger effect = lower value 1.01 | S. cerevisiae deletion strains, locus YNL250W, strain rad50, stronger effect = lower value 0.989 | S. cerevisiae deletion strains, locus YNL271C, strain bni1, stronger effect = lower value 1.01 | S. cerevisiae deletion strains, locus YNL298W, strain CLA4, stronger effect = lower value 1.03 | S. cerevisiae deletion strains, locus YNL307C, strain MCK1, stronger effect = lower value 1.02 | S. cerevisiae deletion strains, locus YNL322C, strain KRE1 (second series), stronger effect = lower value 1.03 | S. cerevisiae deletion strains, locus YNL322C, strain KRE1, stronger effect = lower value 0.997 and 0.999 | S. cerevisiae deletion strains, locus YNR049C, strain mso1, stronger effect = lower value 1.02 | S. cerevisiae deletion strains, locus YNR052C, strain pop2, stronger effect = lower value 1.01 | S. cerevisiae deletion strains, locus YOL006C, strain TOP1, stronger effect = lower value 0.986 | S. cerevisiae deletion strains, locus YOL012C, strain htz1 0.949 | S. cerevisiae deletion strains, locus YOL147C, strain pex11, stronger effect = lower value 1.01 | S. cerevisiae deletion strains, locus YOR001W, strain rrp6, stronger effect = lower value 0.994 | S. cerevisiae deletion strains, locus YOR061W, strain CKA2, stronger effect = lower value 1 | S. cerevisiae deletion strains, locus YOR069W, strain VPS5, stronger effect = lower value 1 | S. cerevisiae deletion strains, locus YOR070C, strain gyp1, stronger effect = lower value 0.996 | S. cerevisiae deletion strains, locus YOR080W, strain dia2, stronger effect = lower value 0.996 | S. cerevisiae deletion strains, locus YOR083W, strain WHI5 (second series), stronger effect = lower value 1 | S. cerevisiae deletion strains, locus YOR083W, strain WHI5, stronger effect = lower value 1.02 | S. cerevisiae deletion strains, locus YOR106W, strain vam3, stronger effect = lower value 1.03 | S. cerevisiae deletion strains, locus YOR136W, strain idh2, stronger effect = lower value 0.988 | S. cerevisiae deletion strains, locus YOR144C, strain elg1, stronger effect = lower value 1 | S. cerevisiae deletion strains, locus YOR184W, strain ser1, stronger effect = lower value 1.03 | S. cerevisiae deletion strains, locus YOR231W, strain MKK1, stronger effect = lower value 0.961 | S. cerevisiae deletion strains, locus YOR265W, strain rbl2, stronger effect = lower value 0.994 | S. cerevisiae deletion strains, locus YOR270C, strain vph1, stronger effect = lower value 0.972 | S. cerevisiae deletion strains, locus YOR290C, strain snf2, stronger effect = lower value 1.03 | S. cerevisiae deletion strains, locus YOR316C, strain cot1, stronger effect = lower value 1 | S. cerevisiae deletion strains, locus YPL051W, strain arl3, stronger effect = lower value 0.994 | S. cerevisiae deletion strains, locus YPL078C, strain atp4, stronger effect = lower value 1 | S. cerevisiae deletion strains, locus YPL106C, strain sse1, stronger effect = lower value 1.02 | S. cerevisiae deletion strains, locus YPL240C, strain hsp82, stronger effect = lower value 0.982 | S. cerevisiae deletion strains, locus YPL241C, strain CIN2, stronger effect = lower value 1 and 0.994 | S. cerevisiae deletion strains, locus YPL256C, strain CLN2, stronger effect = lower value 0.933 | S. cerevisiae deletion strains, locus YPR119W, strain clb2, stronger effect = lower value 1 | S. cerevisiae deletion strains, locus YPR141C, strain kar3, stronger effect = lower value 0.994 | S. cerevisiae deletion strains, locus YPR163C, strain tif3, stronger effect = lower value 1.01 | S. cerevisiae deletion strains, locus YPR167C, strain met16, stronger effect = lower value 1 | S. cerevisiae deletion strains, strain wtn01, stronger effect = lower value 1.02 | S. cerevisiae strains, strain wild type, stronger effect = lower value 0.989
